From PubChem BioAssay (EPA / NIEHS) come the findings set out here.

Values joined by “and” are separate entries in the source; they are usually repeats but may differ in a detail not shown here. Equal values may be shown once. Active and inactive are the calls of the source. Rule for the calls: active = hit-call score of the fitted dose curve at least 0.9, where 1 is the maximum; inactive = score below 0.9.

A short description of this experiment: CCTE_Shafer_MEA_dev_correlation_coefficient_mean: CCTE's Neural Network Formation Assay for Mean Correlation Coefficient, Shafer Lab (AID 2284093).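 For AC50: well mean pairwise spike train correlation integrated as AUC over recording days 5 to 12; potency fitted for loss of correlation relative to DMSO vehicle wells.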 In short, it runs like this:
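Spontaneous activity recorded on days 5, 7, 9 and 12 post-plating; pairwise spike correlations are averaged across active electrodes and collapsed to an area-under-curve. Rat cortical cultures are dosed from plating through 12 days, with compound renewed at media changes.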
In the case of `CC[C@H](C)C(=O)O[C@H]1CCC=C2C=C[C@H](C)[C@H](CC[C@@H]3C[C@@H](O)CC(=O)O3)[C@H]21`, the AC50 (usually the midpoint of the concentration-response curve, whichever way the signal moves) was 571 nM (active) and 928 nM (active). For the compound `C[C@@H]1C[C@H]2[C@@H]3CCC4=CC(=O)C=C[C@]4(C)[C@@]3(F)[C@@H](O)C[C@]2(C)[C@@]1(O)C(=O)CO`, the result was inactive. The same measure, in the same setting: then `[Cl-].[Cl-].[NH2-].[NH2-].[Pt+4]`, with “inactive”.
